# TEAD-YAP inh – TEAD-YAP interaction inhibition; 640,000 compounds, 1.4% hits; inhibition, % at 9.12 µM; HEK-TIYL cells, TEAD-Gal4/YAP UAS-luciferase luminescence; AID 1259422; in the data active = inhibition above about 32%;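 also: 0% = median of test compound wells and 100% = reference inhibitor wells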
# FBW7 act – activators of human E3 ligase FBW7. Q969H0. AlphaScreen FBW7–phospho-cyclin E peptide binding, activator screen. normalized activity (activation), % at 26.1 µM. 650,000 compounds, 0.13% hits. AID 1259310; in the data active = normalized activity above about 1.9%;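 also: purified mutant Fbw7 with reduced substrate affinity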
# GPR151 ag – activates the human receptor GPR151; Q8TDV0; PathHunter beta-arrestin GPR151 cells, luminescence; activation, % at 11.2 µM; 650,000 compounds, 1% hits; in the data active = activation above about 4.9%;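 also: 0% = median of compound wells and 100% = cells with positive control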
# Target sequence (Q8TDV0 whole entry, looked up): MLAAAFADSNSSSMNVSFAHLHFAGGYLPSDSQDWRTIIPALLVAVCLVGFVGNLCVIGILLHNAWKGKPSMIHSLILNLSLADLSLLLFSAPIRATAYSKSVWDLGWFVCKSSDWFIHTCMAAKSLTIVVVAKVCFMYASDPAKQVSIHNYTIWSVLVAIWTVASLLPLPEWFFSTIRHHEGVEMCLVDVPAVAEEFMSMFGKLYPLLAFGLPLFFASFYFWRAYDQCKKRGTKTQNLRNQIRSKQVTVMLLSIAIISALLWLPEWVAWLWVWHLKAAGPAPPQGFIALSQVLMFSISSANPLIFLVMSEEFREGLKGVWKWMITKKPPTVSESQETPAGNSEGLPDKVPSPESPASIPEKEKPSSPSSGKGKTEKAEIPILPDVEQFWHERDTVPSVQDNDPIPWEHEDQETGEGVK
# MITF inh – inhibitors of human MITF. O75030. AlphaScreen MITF homodimerization, bead proximity signal. inhibition, % at 2.6 µM. 650,000 compounds, 0.91% hits; in the data active = inhibition above about 50%;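 also: 0% = vehicle wells with protein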
# MITF confirm – confirmation of human MITF inhibitors; shares compounds with MITF inh; 4,700 compounds, 16% hits; inhibition, % at 2.6 µM; AlphaScreen MITF homodimerization, biotin/His-MITF beads;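 active = inhibition above a cutoff derived from the DMSO control wells, cut at about 28% in these data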;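 also: 0% = MITF dimer wells with DMSO only; inhibitors lower the bead chemiluminescence by keeping MITF from dimerizing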
# AS interf DR – counter-screen: compounds optically interfering with AlphaScreen | shares compounds with MITF inh | AlphaScreen optical interference counterscreen, cell-free | IC50, µM | 480 compounds, 6% hits | AID 1259373; call rule not given here
# AlphaScreen intf2 – counter-screen: compounds optically interfering with AlphaScreen; shares compounds with MITF inh; LysRS AlphaScreen counterscreen, signal interference, triplicate; inhibition, % at 2.6 µM; 4,700 compounds, 7.6% hits; AID 1259376;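 active = inhibition above a cutoff derived from the DMSO control wells, cut at about 30% in these data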
# GPR151 confirm – confirmation of human GPR151 activators. shares compounds with GPR151 ag. 6,700 tested, under 10 active. GPR151 PathHunter beta-arrestin cells, luminescence, 90 min; % of EA-reagent control over plate median. activation, % at 11.2 µM;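 active = mean percent activation across replicates above the confirmation screen cutoff of 4.91%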
# GPR119 counter – counter-screen for GPR151 activators: effect on human GPR119 | shares compounds with GPR151 ag | GPR119 PathHunter beta-arrestin cells, luminescence, 90 min; 0 = compound-well median, 100 = enzyme-acceptor control | activation, % at 11.2 µM | 6,700 compounds, 0.3% hits | AID 1508611;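 active = mean percent activation in the counterscreen above 29.09%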;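 also: counterscreen on off-target GPR119 to flag nonselective hits from the GPR151 activator screen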
# * hit, by the source's call; . = not tested or not shown. Only some compounds are listed: those with a hit (about 3.5% of all), similar ones and a draw of the others.
SMILES,TEAD-YAP inh,FBW7 act,GPR151 ag,MITF inh,MITF confirm,AlphaScreen intf2,others
CC(=O)c1cccc(NC(=O)COc2ccc(Br)cc2C(C)(C)C)c1,6,0,2,-1,.,.,
O=C(Cc1ccccc1)N1CCC(N2CCN(c3ccccc3)CC2)CC1,5,0,1,55*,-2,3,
CCC1CCCCN1C(=O)Cn1c(=O)n(-c2ccc(F)cc2)c(=O)c2sccc21 (stereo unspecified),14,0,2,-2,.,.,
CCCCOc1ccc(C(=O)NC(=S)Nc2ccccn2)cc1,-50,1,-2,19,.,.,
COc1ccc(S(=O)(=O)N2CCCC(C(=O)Nc3c4c(nn3C)CCC4)C2)cc1 (stereo unspecified),12,0,2,-1,.,.,
CN(C)S(=O)(=O)c1ccc(C(=O)OCc2nc3ccccc3s2)cc1,-5,0,6.9*,-2,.,.,GPR151 confirm=0;GPR119 counter=9
CCc1nnc(SCC(=O)Nc2cccc(Cl)c2)nc1CC,2,0,-1,-4,.,.,
Cc1cc(C)nc(-n2nc(C)c(C(O)(CC(=O)C(F)(F)F)C(F)(F)F)c2N)n1 (stereo unspecified),-8,0,11*,0,.,.,GPR151 confirm=0;GPR119 counter=-3
COc1ccc(CN2CCN(Cc3ccccc3[N+](=O)[O-])CC2)cc1OC,-5,0,0,67*,-3,-6,
N#C/C(=C\c1ccc[nH]1)C(=O)N1CCc2ccccc2C1,-28,0,5.3*,0,.,.,GPR151 confirm=1;GPR119 counter=9
COc1ccc(CC(=O)Nc2ccccc2C(F)(F)F)cc1,-1,0,-1,15,.,.,
CCS(=O)(=O)N1CCN(Cc2ccccc2Br)CC1,7,0,-1,47,.,.,
O=C(c1ccncc1)N1CCN(Cc2ccc(Br)cc2)CC1,2,0,10*,77*,6,22,GPR151 confirm=1;GPR119 counter=16
CCOc1ncccc1C(=O)Nc1cc(C)c([N+](=O)[O-])cc1OC,11,0,3,12,.,.,
CCN1CCN(CCOc2ccc(C)cc2OC)CC1,4,0,5.8*,76*,15,19,GPR151 confirm=0;GPR119 counter=-2
CCC(C)Oc1c(Br)cc(/C=C2/NC(=O)NC2=O)cc1OC (stereo unspecified),-11,0,-2,11,.,.,
CCc1ccc(CN2CCN(Cc3ccc4c(c3)c3ccccc3n4CC)CC2)cc1,-3,0,5.8*,70*,8,3,GPR151 confirm=0;GPR119 counter=6
Cc1ccc(N2C(=O)C3ON(c4ccccc4)C(c4ccc([N+](=O)[O-])cc4)C3C2=O)cc1 (stereo unspecified),-1,0,1,61*,5,-4,
CN(CC(=O)Nc1ccc(C(N)=O)cc1)CC(=O)Nc1ccccc1Cl,-5,0,1,-11,.,.,
CNC(=O)CN1CCN(Cc2nc3ccc(OC)cc3[nH]2)CC1,3,0,0,80*,12,12,
C(=N\N1CCOCC1)/c1ccc2c(c1)OCCO2,-32,0,1,15,.,.,
O=C(Cc1ccccc1[N+](=O)[O-])NNC(=O)Nc1ccc2c(c1)OCO2,-12,0,5.1*,-3,.,.,GPR151 confirm=1;GPR119 counter=-2
Cc1cc(NC(=O)COC(=O)CCNS(=O)(=O)c2cccc(Cl)c2)no1,5,0,0,2,.,.,
O=C(NCc1cccnc1)c1cccc(-c2cccs2)c1,2,0,-2,55*,45*,-2,AS interf DR=>6.6
CCN1CCN(CC#CCOc2ccccc2OC)CC1,7,0,9.7*,82*,8,13,GPR151 confirm=-1;GPR119 counter=-10
SMILES,TEAD-YAP inh,FBW7 act,GPR151 ag,MITF inh,MITF confirm,AlphaScreen intf2,others
COc1ccc(CNC(=O)N2CCC(c3nnc(C4CC4)o3)CC2)cc1,1,1,-1,6,.,.,
CC1CCCCN1C(=O)c1ccc(Oc2cnccn2)cc1 (stereo unspecified),-2,0,0,75*,4,13,
c1ccc(COc2ccccc2OCCCCNCCN2CCOCC2)cc1,-10,0,0,-10,.,.,
Cn1c(=S)[nH]c2cc(Cl)ccc2c1=O,6,0,0,11,.,.,
CC(=O)c1ccc(N2CCN(CC(=O)NCc3cccs3)CC2)cc1,11,0,0,10,.,.,
COc1ccc(C(=O)N2CCN(C(=O)c3cccnc3)CC2)cc1,7,0,0,6,.,.,
Cc1ccc(-n2c(=O)c3oc4ccccc4c3n(CC(N)=O)c2=O)cc1,-4,0,5.5*,54*,11,12,GPR151 confirm=0;GPR119 counter=-5
Cc1cc(=O)n(C)c(=O)n1CCCSC(=N)N,-8,0,-1,7,.,.,
CCC(NC(=O)/C(=C\c1cccc([N+](=O)[O-])c1)NC(=O)c1ccccc1)C(=O)O (stereo unspecified),6,0,0,-1,.,.,
COc1ccc(OC)c(CN2CCC(N3CCN(CCO)CC3)CC2)c1,1,0,-1,81*,-5,4,
Cc1cc(C)cc(NC(=O)Cn2nnc(C(=O)Nc3ccc(F)cc3)c2N)c1,7,0,0,5,.,.,
O=C(c1ccncc1)N1CCN(Cc2ccco2)CC1,-11,0,-1,76*,4,0,
O=C(CN1CCC(N2CCCCC2)CC1)Nc1ccccc1O,2,0,5.7*,52*,8,3,GPR151 confirm=0;GPR119 counter=-2
COc1ccc(-c2cc(C(F)(F)F)n3nc(C(=O)Nc4cccc(C)c4Cl)c(Cl)c3n2)cc1OC,-5,0,0,-11,.,.,
O=C(c1cc2cc([N+](=O)[O-])ccc2s1)N1CCCC1,-10,1,2,14,.,.,
O=[N+]([O-])c1ccccc1OCCNC1CCCC1,2,0,-1,52*,-4,3,
CS(=O)(=O)N1CCN(Cc2cccc([N+](=O)[O-])c2)CC1,4,0,-1,72*,7,17,
Cc1c(Cl)cccc1NC(=O)c1cc(S(=O)(=O)NCc2ccccc2Cl)ccc1F,12,0,-1,7,.,.,
Cc1cccc(NCc2ccncc2)c1,5,0,-1,77*,21,20,
FC(F)(F)c1ccc(Cn2cnc3c(NCc4ccccc4)nc(-c4ccc(N5CCOCC5)nc4)nc32)cc1,11,0,1,7,.,.,
COc1cc(CN2CCc3nncn3CC2)cc2c1OCO2,6,0,2,0,.,.,

# Screens deposited in PubChem by The Scripps Research Institute Molecular Screening Center.
